Hits are enriched below; roughly 9.2% of the tested compounds scored in any of these assays.
ELG1 DNA repair: ELG1-dependent DNA repair inhibition; 330,000 compounds, 2.3% hits; Potency, µM (top dose mostly 46.1 µM), for inactives: top-dose activity change, negative = inhibition, hits mostly inhibitors; HEK293T ELG1-luciferase reporter, luminescence, 16 h; DNA damage induced by 5-fluorouridine; note: % is set by controls: 0 for no effect and ±100 for the full control effect; nearly all actives have a fitted effect of over 55% in size
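In this reporter screen, reduction of luminescence relative to DMSO vehicle indicated activity. Compounds and 5-fluorouridine were added together to 2,000 cells per well, incubated for 16 hr at 37 °C, then developed with ONE-Glo.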
FLuc modulator: inhibits or activates purified firefly luciferase, miR-21 counter-screen; P08659; purified FLuc, Km substrates, luminescence inhibition; Potency, µM (doses to about 57.5 µM), for the others: at the highest dose activity change, negative = inhibition, actives largely listed as inhibitors; 360,000 compounds, 6.9% hits; AID 588342;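 note: plate controls were vehicle for no effect and reference inhibitor for full effect; nearly all actives have a fitted effect of over 55% in size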
Target sequence (P08659 whole entry, looked up): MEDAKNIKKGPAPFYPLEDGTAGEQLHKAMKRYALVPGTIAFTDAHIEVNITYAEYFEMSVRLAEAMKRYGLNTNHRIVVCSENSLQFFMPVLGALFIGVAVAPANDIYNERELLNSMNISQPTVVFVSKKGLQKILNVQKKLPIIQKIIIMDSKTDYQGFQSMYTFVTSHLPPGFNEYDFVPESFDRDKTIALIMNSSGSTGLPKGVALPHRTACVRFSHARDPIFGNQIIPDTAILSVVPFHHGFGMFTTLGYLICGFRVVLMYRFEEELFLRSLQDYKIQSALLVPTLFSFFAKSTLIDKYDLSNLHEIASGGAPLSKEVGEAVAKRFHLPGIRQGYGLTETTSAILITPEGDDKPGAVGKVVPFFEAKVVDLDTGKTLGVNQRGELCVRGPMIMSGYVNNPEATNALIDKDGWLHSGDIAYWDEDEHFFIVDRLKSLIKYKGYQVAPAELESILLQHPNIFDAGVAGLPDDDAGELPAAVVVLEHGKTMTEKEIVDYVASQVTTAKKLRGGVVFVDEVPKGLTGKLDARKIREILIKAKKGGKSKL
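Biochemical qHTS of compounds, final roughly 60 µM downward over six points, against 10 nM purified firefly luciferase using Km concentrations of substrates (10 uM D-luciferin, 10 uM ATP) in Tris acetate pH 7.5 buffer; luminescence output.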
ELG1 genotox: inducers of genotoxicity in HEK293T ELG1-luciferase cells. HEK293T ELG1-luciferase reporter, luminescence, 16 h. Potency, µM (doses to about 46 µM), for inactives: at the highest dose activity change, positive = activation, actives largely listed as activators. 330,000 compounds, 1.3% hits. AID 504466; note: % of control where 0% means no effect; nearly all actives have a fitted effect of over 60% in size
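Step 1: seed 2,000 HEK293T ELG1-luciferase cells per well. Step 2: add compound or DMSO, incubate 16 hr at 37 °C. Step 3: ONE-Glo, 30 min at room temperature, read luminescence.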
SMN2 splice up: enhancers of SMN2 splice variant expression. HEK293 SMN2-luciferase splicing reporter, luminescence, 30-36 h. Potency, µM (titrated, usually from 46.1 µM), without a hit: at the top dose activity change, positive = activation, hits mostly activators. 210,000 compounds, 2.8% hits. AID 1458; note: % of control where 0% means no effect; nearly all actives have a fitted effect of over 55% in size
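HEK293 cells carry an SMN2 […]–luciferase reporter in which exon 7 inclusion puts luciferase in frame. Cells were plated 10-12 h before compound addition, then incubated 30-36 h at 37C. ONE-Glo luminescence was read; sodium butyrate at 4.5 mM final served as control.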
Rab9 prom act: Rab9 promoter activation; Huh7 Rab9 promoter-luciferase reporter, luminescence, 24 h; Potency, µM (highest dose often 9.22 µM), for the others: at the top dose activation, negative = inhibition, usual class: activators; 320,000 compounds, 2.8% hits; AID 485297; note: % of control where 0% means no effect; nearly all actives have a fitted effect of over 60% in size
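Stable Rab9-luc Huh7, 1500 cells/well, 2 h settle; cmpd in DMSO, 24 h, 37 °C/5% CO2; luciferase reagent 10 min RT; luminescence.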
NPC1 prom act: activators of NPC1 promoter; Huh7 NPC1 promoter luciferase reporter, 24 h; Potency, µM (top dose mostly 9.22 µM), inactives show top-dose activation, hits mostly activators; 320,000 compounds, 2.4% hits; note: % of control where 0% means no effect; nearly all actives have a fitted effect of over 60% in size
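Huh7 cells stably carrying NPC1 promoter–luciferase, plated in Opti-MEM with 10% FBS for 2 h, were exposed to compound in DMSO for 24 h at 37 °C; luciferase reagent was added for 10 min and luminescence read.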
* = called active by the depositor; ? = inconclusive; . = no result shown; [ ] = another dose, or the depositor's remark. Calls come from the whole dose curve; as a rule, active = well fitted curve in the direction sought with a large enough effect; inconclusive = small, poorly fitted or top-dose-only effect, or another doubt; inactive = no such curve, though single readings can be large; an effect the other way counts as inactive or inconclusive. Potency is the fitted concentration of half-maximal effect.

SMILES	ELG1 DNA repair	FLuc modulator	ELG1 genotox	SMN2 splice up	Rab9 prom act	NPC1 prom act
Cc1ccc(-c2nc3nc(C)cc(N4CCN(c5cccc(C)c5C)CC4)n3n2)cc1	.	-17%	.	-3%	.	.
CCOc1cc(/C=C/c2cc(C(=O)O)c3ccccc3n2)ccc1OC	?	1.3µM*	?	22µM*	?	?
CC(C)(C)c1ccc(C(=O)NNC(=O)c2ccncc2)cc1	2%	19µM*	3%	.	11%	9%
CC(=O)Nc1cccc(C(=O)N/N=C/c2ccccc2F)c1	?	1.3µM*	7.3µM*	?	0.79µM*	3.2µM*
C=CCN1C(=O)C(CC(=O)O)S/C1=N/N=C/c1ccc(N(CC)CC)cc1 (centres undefined)	2%	21µM*	1%	.	-2%	3%
COc1ccc(-n2c(=O)c(C)nc3cnc(Oc4ccccc4)nc32)cc1	.	.	.	-6%	.	.
CCONC(=O)Nc1ccccc1	12%	-3%	1%	15%	-1%	-4%
COc1ccc(CC(=O)NNC(=O)CSc2nc(C)c(C)c(=O)[nH]2)cc1	11%	-13%	2%	.	4%	-5%
CCC(C)NC(=O)CNC(=O)c1nn(-c2ccc(OC)c(Cl)c2)c(=O)c2ccccc12 (centres undefined)	?	-11%	-6%	.	-4%	-3%
Cc1ccccc1C(=O)N1CCc2c([nH]c3ccccc23)C1C(F)(F)F (centres undefined)	13µM*	0%	-2%	.	-1%	-3%
Cc1c2ccccc2nc2c(F)c(NC(C)C)c(F)c(F)c12	?	3µM*	?	16µM*	?	?
O=C(NCc1cccs1)c1ccc(Cn2c(SCc3ccc(F)cc3)nc3cccnc32)cc1	.	5.4µM*	.	.	.	.
Cc1ccc(O)c(NC(=O)c2onc(C)c2Cl)c1	?	17µM*	?	.	-6%	18%
CCOC(=O)c1c(C)[nH]c(C)c1C(=O)COC(=O)/C=C/c1ccc(Cl)cc1	-10%	-5%	0%	21%	-7%	-1%
Cc1ccccc1C(=O)c1c[nH]c(C(=O)N2CCN(c3ccccc3F)CC2)c1	23µM*	-11%	-3%	-8%	-7%	-2%
O=C(c1cnn(C(=O)c2ccco2)c1)c1ccccc1O	-15%	.	-1%	.	.	.
OCC1OC(n2cnc3c(Cl)ncnc32)C(O)C1O (centres undefined)	.	.	.	-4%	.	.
CC(C)C(=O)N1CCN(c2nc3ccc(Cl)cc3s2)CC1	?	?	?	.	?	2.5µM*
N=C(N)N1CCc2ccccc2C1	10%	3%	-1%	-22%	-6%	-7%
O=C(CN(Cc1ccc(F)cc1)C(=O)CNS(=O)(=O)c1ccccc1)NCc1ccco1	-1%	3%	5%	.	-4%	-3%
COc1ccc(Cl)cc1Nc1nc(N)c2ccccc2n1	?	17µM*	4%	.	20%	?
O=C(CNC(=S)NC(=O)c1ccccc1)c1ccccc1	?	17µM*	16%	?	6%	15%
